Many of the other results were omitted from the sample, so hits are more common in it than they were.
TbPYK inhibitor: blocks Trypanosoma brucei pyruvate kinase; Q57TT1; TbPYK enzyme, Kinase-Glo Plus ATP luminescence, 45 min; Potency, µM (highest dose often 76.8 µM), for inactives: top-dose activity, negative = inhibition, actives largely listed as inhibitors; 0.12% of 410,000 active; AID 624173; note: potency is the fitted concentration of half-maximal effect; % is set by controls: 0 for no effect and ±100 for the full control effect; nearly all actives have a fitted effect of over 50% in size
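TbPYK + substrate in 50 mM TEA pH 7.2, 100 mM KCl, 10 mM MgCl2, 0.05% BSA, 0.01% Tween-20; cpd pinned; ADP 130 uM final; 45 min RT; Kinase-Glo Plus 10 min; luminescence endpoint.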
Shiga toxin inh: inhibitors of Shiga toxin in Vero cells; inhibition, % at 38.7 µM; 9.2% of 290,000 active; Vero cells, Shiga toxin protein synthesis inhibition reporter; in the data active = inhibition mostly above about 28%, no sharp cut-off; inactive = mostly below about 43%; note: 0% is about no effect
RE007 growth inh: less growth of the S. pombe RE007 Vpr strain; S. pombe RE007 Vpr strain, BacTiter-Glo ATP luminescence, 24 h; Potency, µM (top dose mostly 92.2 µM), for the others: at the top dose activity change, negative = less growth, usual class: inhibitors; 0.21% of 360,000 active; active = well fitted falling curve with a large enough effect; note: potency is the fitted concentration of half-maximal effect; % is set by controls: 0 for no effect and ±100 for the full control effect; nearly all actives have a fitted effect of over 50% in size
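Fission yeast RE007 carrying one integrated HIV-1 vpr copy, seeded at OD 0.01 in PMG+AL medium with 23 nL pinned compound. Grown 24 h at 30 degrees; viability read by BacTiter-Glo luminescence after 5 min.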
Cycloheximide cs: affects cycloheximide protein synthesis inhibition readout, counter-screen; cell reporter, cycloheximide protein synthesis inhibition counterscreen; max response, %; 12% of 300,000 active; AID 2314; in the data active = max response mostly above about 13%, no sharp cut-off; inactive = mostly below about 14%; note: read at 38.3 µM for the half of the compounds with a filed dose; 0% is about no effect
LmPK inhibitor: LmPK (Leishmania mexicana) enzyme inhibition. Potency, µM (series often up to 57.5 µM), without a hit: at the highest dose activity change, negative = inhibition, actives largely listed as inhibitors. Q27686. purified LmPK, Kinase-Glo ATP luminescence, 1 h. 0.37% of 290,000 active; note: potency is the fitted concentration of half-maximal effect; % is set by controls: 0 for no effect and ±100 for the full control effect
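Purified LmPK (0.1 nM) converted ADP (0.1 mM) to ATP with PEP (0.5 mM) in imidazole buffer pH 7.2 with KCl and MgCl2, 1 h at room temperature. ATP was read by Kinase-Glo luminescence; data normalized to uninhibited and no-enzyme controls.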
FBPA Giardia inh: inhibitors of Giardia lamblia fructose-1,6-bisphosphate aldolase; 0.71% of 290,000 active; A8B2U2; Potency, µM (doses to about 59.6 µM), for inactives: at the top dose activity, negative = inhibition, usual class: inhibitors; purified Giardia FBPA; note: potency is the fitted concentration of half-maximal effect; % is set by controls: 0 for no effect and ±100 for the full control effect; nearly all actives have a fitted effect of over 55% in size
Target sequence (A8B2U2 whole entry, looked up): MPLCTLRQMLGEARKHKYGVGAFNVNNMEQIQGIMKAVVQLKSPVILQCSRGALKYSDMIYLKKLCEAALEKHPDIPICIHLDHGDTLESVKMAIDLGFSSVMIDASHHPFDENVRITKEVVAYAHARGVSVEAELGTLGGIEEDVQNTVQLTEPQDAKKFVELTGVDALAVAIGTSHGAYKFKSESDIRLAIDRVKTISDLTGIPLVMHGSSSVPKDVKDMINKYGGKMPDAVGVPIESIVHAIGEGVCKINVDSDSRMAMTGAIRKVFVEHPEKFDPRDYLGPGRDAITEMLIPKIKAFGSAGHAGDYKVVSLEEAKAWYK
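Giardia FBPA (40 nM reagent) was preincubated 10 min at RT with compound (up to 57.5 uM final), then substrate plus GAPDH/TPI/NAD/arsenate coupling system with diaphorase/resazurin was added; resorufin fluorescence (525/598 nm) was read after 20 min.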
* hit, by the source's call; ? = inconclusive; / = not tested or not shown; [ ] = remark or other dose. Unless noted, calls come from the whole dose curve; as a rule, active = well fitted curve in the direction sought with a large enough effect; inconclusive = small, poorly fitted or top-dose-only effect, or another doubt; inactive = no such curve, though single readings can be large; an effect the other way counts as inactive or inconclusive.

SMILES	TbPYK inhibitor	Shiga toxin inh	RE007 growth inh	Cycloheximide cs	LmPK inhibitor	FBPA Giardia inh
O=C(Nc1ncccc1O)c1ccc(Cl)c(S(=O)(=O)N2CCCC2)c1	7.7%	/	-4.7%	/	/	/
C/C(=N\NC(=S)NCc1ccccc1)c1cccs1	3.1%	134.9*	-4.6%	34.5*	2.6%	-0.1%
O=C(c1cc(COc2ccc(F)c(F)c2)on1)N1CCN(C2CCCCC2)C(=O)C1	-3.5%	58.6	-18.4%	30.8*	4.7%	/
O=C(/C=C/c1ccc2c(c1)OCO2)NCc1ccco1	-0.4%	33.1	8.6%	24.5*	-4.9%	-8.5%
O=C(CS(=O)(=O)Cc1ccccc1)c1ccccc1	-12.4%	/	-12.4%	/	/	/
O=C(CC(Nc1ccc(F)cc1)C(=O)O)c1ccccc1 (stereo unspecified)	-21.1%	41.1*	-13.5%	37.1*	-29.9%	-13.1%
COC(=O)c1sc(NC(=O)OCc2ccccc2)nc1CCNC(=O)OC(C)(C)C	/	/	0.0%	/	/	/
Cc1nonc1C(=O)N/N=C/c1ccc(O)c(O)c1	?	99.4*	?	41.9*	12.6µM*	?
CC(C)(C)c1ccc(NC(=O)CCNC(=O)c2ccco2)cc1	-2.0%	33.5	2.8%	18.6*	10.2%	-8.6%
CCCc1cc(N2CCOCC2)n2ncc(-c3ccccc3)c2n1	-6.0%	57.8*	9.4%	38.6*	2.3%	3.5%
COc1cccc(Cn2c(SCC(=O)N3CCN(c4ccc(F)cc4)CC3)nc3ccccc32)c1	-2.5%	/	/	/	/	/
O=c1c(-c2ccc(F)cc2)coc2cc(O)ccc12	2.8%	113.6*	-28.2%	31.7*	?	-0.4%
CC1CN(C(=O)COc2ccc3c(-c4ccccc4)cc(=O)oc3c2)CC(C)O1 (stereo unspecified)	4.0%	/	-2.4%	/	/	/
Cc1cc(NC(=O)NC(=O)c2ccccc2)no1	-2.0%	38.2*	-16.1%	19.7*	-9.2%	3.9%
CCN(CC)C(=O)c1cc2c(=O)c3cc(F)ccc3oc2nc1C	1.1%	63.7*	16.2%	38.5*	-0.7%	4.0%
COc1cc(OC)cc(C(=O)Nc2ccccc2-c2nc3ccccc3s2)c1	-1.0%	/	/	/	/	/
COc1ccc(CCNC(=O)COC(=O)c2ccccn2)cc1	8.4%	/	-8.9%	/	/	/
O=C(N/N=C/c1ccncc1)c1ccc(-n2cccc2)cc1	2.4%	-3.0	-13.3%	-2.0	-0.8%	-1.7%
O=[N+]([O-])c1ccccc1OCCCOc1cccc2cccnc12	-2.1%	/	-18.2%	28.7*	5.6%	-27.7%
COc1cc(C2SCCS2)cc(Br)c1Oc1ncccc1[N+](=O)[O-]	-4.3%	-7.7	5.9%	1.7	7.2%	-27.0%
Cc1cc2ccccc2n1-c1ccc(C(=O)N2CCC(C(=O)NCc3ccccc3Cl)CC2)s1	4.4%	/	/	/	/	/
O=C(Nc1cccc(Cl)c1)Nc1ccon1	1.6%	15.9	9.7%	17.4	-3.9%	-2.2%
CNC(=O)c1c(NC(=O)c2ccc3ncsc3c2)sc(C)c1C	-1.2%	/	-13.5%	/	/	/
COc1ccc(CCc2nnc(CCC(=O)NCc3ccc4ncccc4c3)o2)cc1	0.1%	33.8	5.1%	17.1*	-1.4%	1.2%
O=C(NC(=S)N(Cc1ccccc1)c1ccccn1)C1CC1	-0.1%	3.5	-4.8%	12.5*	-1.6%	-18.9%
SMILES	TbPYK inhibitor	Shiga toxin inh	RE007 growth inh	Cycloheximide cs	LmPK inhibitor	FBPA Giardia inh
Cc1ccsc1/C=N/Nc1ncnc2nc[nH]c12	-6.7%	85.3*	-0.1%	42.4*	?	-2.5%
O=CN1CCN(C(C(=O)NC2CCCCC2)c2cc3c(cc2[N+](=O)[O-])OCO3)CC1 (stereo unspecified)	1.5%	-7.4	3.3%	13.5	2.9%	-23.4%
Oc1ccc(/C=N/Nc2cccc3cccnc23)c(O)c1	-9.5%	102.4*	-6.8%	59.1*	-15.0%	-14.7%
O=[N+]([O-])c1cccc(-c2noc(-c3cccs3)n2)c1	0.2%	77.7*	6.4%	34.0*	-10.0%	0.9%
COc1ccc2[nH]c3c(=O)n(N)c(C)nc3c2c1	-3.1%	13.8	5.4%	8.9	-1.6%	0.0%
Cc1cc([N+](=O)[O-])nn1CC(=O)N/N=C/c1ccccc1O	-0.6%	57.5*	-1.2%	23.8*	-0.6%	15.1%

Bioassay records from PubChem BioAssay.
